The structures appear in SMILES notation. The campaign covered roughly 39,000 compounds. About 3,300 (8.5%) were called active. The entries come from a sample that favours actives as a whole.

The subject of the assay is HepG2. As to the kind of experiment: cytotoxicity call (relative viability < 0.9). The note with it: 10 µM.
Turning to `C[C@@H]1CCCCO[C@H](CN(C)Cc2ccc3c(c2)OCO3)[C@@H](C)CN([C@H](C)CO)C(=O)c2cc(NC(=O)Nc3ccc4c(c3)OCO4)ccc2O1`, the cytotoxicity call was “inactive”. To `Cc1ccc(S(=O)(=O)N(C)C[C@@H]2Oc3c(NC(=O)Nc4cccc5ccccc45)cccc3C(=O)N([C@H](C)CO)C[C@H]2C)cc1` belongs “inactive”. For the compound `C[C@@H]1CN([C@H](C)CO)C(=O)Cc2cc(NC(=O)Cc3cn(C)c4ccccc34)ccc2O[C@@H]1CN(C)Cc1ccc(Cl)c(Cl)c1`, the cytotoxicity call is “active”. Regarding `COC(=O)C(CC#Cc1ccc2c(c1)[C@]1(C(=O)N2)[C@H](c2ccc(OCCO)cc2)N2[C@H](c3ccccc3)[C@H](c3ccccc3)OC(=O)[C@H]2[C@@H]1C(=O)Nc1nc2ccccc2s1)C(=O)OC`, the cytotoxicity call is “inactive”. To `C[C@@H]1CCCCO[C@H](CN(C)C(=O)c2ccccc2)[C@@H](C)CN([C@H](C)CO)C(=O)c2cc(NC(=O)c3ccccc3)ccc2O1` belongs “inactive”; to `C[C@H](CO)N1C[C@H](C)[C@@H](CN(C)CC2CCOCC2)Oc2cc(-c3cccnc3)ccc2S1(=O)=O`, “inactive”; to `C[C@@H]1CCCCO[C@H](CN(C)C(=O)Nc2ccccc2)[C@H](C)CN([C@@H](C)CO)C(=O)c2cc(NS(=O)(=O)c3ccc(F)cc3)ccc2O1`, “inactive”.

On to `C[C@@H]1CCCCO[C@@H](CN(C)C(=O)Nc2ccccc2)[C@@H](C)CN([C@H](C)CO)C(=O)c2cc(NC(=O)Nc3ccc(F)cc3)ccc2O1`, for which the cytotoxicity call is “inactive”. For `C[C@H](CO)N1C[C@H](C)[C@H](CN(C)Cc2ccc(C(=O)O)cc2)Oc2c(NC(=O)C3CC3)cccc2C1=O` the value was “inactive”; for `C=CCOC(=O)[C@H]1[C@@H]2C(=O)O[C@@H](c3ccccc3)[C@@H](c3ccccc3)N2[C@@H](c2ccc(OCCOC(=O)[C@H]3C[C@H]4C(=O)N[C@@H](Cc5ccccc5)C(=O)N4[C@H]3c3ccc(O)cc3)cc2)[C@]12C(=O)Nc1ccc(I)cc12`, “inactive”. To `COc1cc(NS(C)(=O)=O)ccc1Nc1c2ccccc2nc2ccccc12` belongs “active”. On to `Cc1ccc(S(=O)(=O)Nc2ccc3c(c2)C(=O)N([C@@H](C)CO)C[C@@H](C)[C@@H](CN(C)S(=O)(=O)c2ccc(Cl)cc2)OCCCC[C@@H](C)O3)cc1`, for which the cytotoxicity call is “inactive”.

Turning to `COc1ccc(CN(C)C[C@H]2OCCCC[C@H](C)Oc3ccc(NC(=O)Nc4cccc5ccccc45)cc3C(=O)N([C@@H](C)CO)C[C@H]2C)cc1`, the cytotoxicity call is “inactive”. For `Nc1nccs1` the value was “inactive”; for `Cc1noc(C)c1NC(=O)Nc1ccc2c(c1)CC(=O)N([C@@H](C)CO)C[C@H](C)[C@H](CN(C)C(=O)Nc1cccc3ccccc13)O2`, “inactive”; for `COc1ccc(NC(=O)N(C)C[C@@H]2OCCCC[C@@H](C)Oc3ccc(NC(=O)NC4CCCCC4)cc3C(=O)N([C@@H](C)CO)C[C@@H]2C)cc1`, “inactive”. To `Cc1ccc(OC(=O)N(C)C[C@H]2OCc3ccccc3-c3ccccc3C(=O)N([C@H](C)CO)C[C@H]2C)cc1` belongs “inactive”; to `C[C@@H]1CN([C@@H](C)CO)C(=O)c2cc(NS(=O)(=O)c3ccccc3)ccc2O[C@@H](C)CCCCO[C@@H]1CN(C)S(=O)(=O)c1cn(C)cn1`, “inactive”.

On to `C[C@@H]1CN([C@H](C)CO)C(=O)c2cccc(NC(=O)Nc3ccc(F)cc3)c2O[C@@H]1CN(C)Cc1ccc(Oc2ccccc2)cc1`, for which the cytotoxicity call is “active”.

For the compound `O=C(C[C@H]1C[C@@H]2c3cc(NS(=O)(=O)c4ccc(F)cc4)ccc3O[C@@H]2[C@H](CO)O1)NCc1ccc(Oc2ccccc2)cc1`, the cytotoxicity call is “inactive”.

Regarding `Cc1ccc(S(=O)(=O)Nc2ccc3c(c2)C(=O)N([C@@H](C)CO)C[C@@H](C)[C@@H](CN(C)C(=O)C2CCCCC2)OCCCC[C@H](C)O3)cc1`, the cytotoxicity call is “inactive”. To `C[C@@H]1CCCCO[C@H](CN(C)C(=O)C2CCCCC2)[C@@H](C)CN([C@H](C)CO)C(=O)c2cc(NC(=O)Nc3ccc(F)cc3)ccc2O1` belongs “inactive”; to `O=C(C[C@H]1C[C@H]2c3cc(NC(=O)c4ccc5c(c4)OCO5)ccc3O[C@H]2[C@H](CO)O1)NCCN1CCCCC1`, “inactive”; to `C[C@@H]1CCCCO[C@@H](CN(C)C(=O)C2CCCCC2)[C@H](C)CN([C@H](C)CO)C(=O)c2cc(NC(=O)c3ccccc3)ccc2O1`, “inactive”. Turning to `C[C@@H]1CN([C@H](C)CO)C(=O)Cc2cc(NC(=O)Nc3ccc(C(F)(F)F)cc3)ccc2O[C@H]1CN(C)Cc1ccc(Cl)c(Cl)c1`, the cytotoxicity call is “inactive”.

Take `Cc1c(N2CCCC2)cc2c(c1-n1cccc1)C(C)(C)CC2(C)C`: the cytotoxicity call is “inactive”. For `C[C@H]1CCCCO[C@@H](CN(C)C(=O)NC2CCCCC2)[C@@H](C)CN([C@@H](C)CO)C(=O)c2cc(NC(=O)Nc3ccc(F)cc3)ccc2O1` the value was “active”; for `C[C@H]1CN([C@@H](C)CO)C(=O)Cc2cc(NS(=O)(=O)c3ccccc3)ccc2O[C@H]1CN(C)Cc1ccc(Cl)c(Cl)c1`, “inactive”; for `Cc1noc(C)c1S(=O)(=O)N(C)C[C@H]1Oc2ccc(NC(=O)Cc3cn(C)c4ccccc34)cc2CC(=O)N([C@@H](C)CO)C[C@H]1C`, “inactive”. Take `C[C@@H]1CN([C@@H](C)CO)C(=O)Cc2cc(NC(=O)CCN3CCOCC3)ccc2O[C@H]1CN(C)Cc1ccc(C(=O)Nc2ccccc2N)cc1`: the cytotoxicity call was “inactive”. Take `C[C@H](CO)N1C[C@H](C)[C@H](CN(C)Cc2ccc(-c3ccccc3)cc2)Oc2ccc(NC(=O)CCCCCC(=O)Nc3ccccc3N)cc2CC1=O`: the cytotoxicity call is “active”.

Consider `C[C@@H]1CN([C@H](C)CO)C(=O)Cc2cc(NC(=O)Nc3cccc4ccccc34)ccc2O[C@@H]1CN(C)C(=O)NC1CCCCC1`, for which the cytotoxicity call was “inactive”. For the compound `C=C1[C@@H]2[C@H]3OC(=O)[C@@H](C)[C@@H]3[C@@H](O[C@@H]3O[C@H](CO)[C@@H](O)[C@H](O)[C@H]3O)CC(=C)[C@@H]2C[C@@H]1O`, the cytotoxicity call was “inactive”. To `CCS(=O)(=O)NCC[C@@H]1CC[C@@H](NC(=O)C2CC2)[C@@H](CO)O1` belongs “inactive”; to `C/C=C1\NC(=O)[C@H]2CSSCC/C=C/[C@H](CC(=O)N[C@H](C(C)C)C(=O)N2)OC(=O)[C@H](C(C)C)NC1=O`, “active”.

Turning to `CN(C)C(=O)C[C@@H]1CC[C@@H]2[C@@H](COc3ccc(NS(=O)(=O)c4cccc(F)c4)cc3C(=O)N2C)O1`, the cytotoxicity call was “inactive”. As to `O=C(Nc1cccc2cccnc12)[C@@H]1[C@H](c2ccc(-c3ccccc3)cc2)CC(=O)N1C(=O)OCc1ccccc1`, the cytotoxicity call was “inactive”. Regarding `CCCCc1oc2ccccc2c1C(=O)c1cc(I)c(OCCN(CC)CC)c(I)c1`, the cytotoxicity call is “active”. For `C[C@@H]1CCCCO[C@H](CN(C)C(=O)Nc2ccc(C(F)(F)F)cc2)[C@@H](C)CN([C@H](C)CO)C(=O)c2cc(NC(=O)Nc3ccc(F)cc3)ccc2O1` the value was “active”. For `C[C@@H]1CCCCO[C@@H](CN(C)C(=O)Nc2ccc(C(F)(F)F)cc2)[C@H](C)CN([C@@H](C)CO)C(=O)c2cc(NS(=O)(=O)c3ccc(F)cc3)ccc2O1` the value was “active”. Consider `C[C@H](CO)N1C[C@H](C)[C@@H](CN(C)S(C)(=O)=O)Oc2c(cccc2N(C)C)C1=O`, for which the cytotoxicity call is “inactive”. To `C[C@H](CO)N1C[C@H](C)[C@@H](CN(C)C(=O)C2CCCCC2)OCCCC[C@H](C)Oc2ccc(NC(=O)Nc3cccc4ccccc34)cc2C1=O` belongs “inactive”; to `O=C(NCCCN1CCOCC1)Nc1ccc(Cc2ccc(NC(=O)NCCCN3CCOCC3)cc2)cc1`, “inactive”. For `C[C@H]1CN([C@@H](C)CO)C(=O)c2cc(NC(=O)Nc3cccc4ccccc34)ccc2O[C@H]1CN(C)S(=O)(=O)c1ccccc1` the value was “inactive”. On to `C[C@@H]1CN([C@H](C)CO)S(=O)(=O)c2ccc(C#Cc3cccnc3)cc2O[C@@H]1CN(C)C(=O)Nc1ccc2c(c1)OCO2`, for which the cytotoxicity call was “inactive”. For `OC[C@H]1O[C@H]([S][Au])[C@H](O)[C@@H](O)[C@@H]1O` the value was “active”; for `Cc1ccccc1S(=O)(=O)N1C[C@H](O)COC[C@H]2O[C@H](CC(=O)NCc3ccccc3Cl)CC[C@@H]21`, “inactive”. For the compound `C[C@H]1CCCCO[C@H](CN(C)CC2CCCCC2)[C@@H](C)CN([C@@H](C)CO)C(=O)c2cc(NC(=O)C3CCCCC3)ccc2O1`, the cytotoxicity call is “active”. Take `COc1ccc(CN(C)C[C@H]2OCCCC[C@@H](C)Oc3ccc(NC(=O)Nc4cccc5ccccc45)cc3C(=O)N([C@H](C)CO)C[C@H]2C)cc1`: the cytotoxicity call was “inactive”. On to `C[C@@H]1CN([C@H](C)CO)C(=O)c2cc(NC(=O)NC3CCCCC3)ccc2O[C@@H](C)CCCCO[C@@H]1CN(C)Cc1ccccc1`, for which the cytotoxicity call was “inactive”. For `Cn1c(=O)c2cc(S(=O)(=O)NCCC(=O)NC3CCCC3)ccc2n(C)c1=O`, the cytotoxicity call is “active”. Turning to `C[C@@H]1CN([C@H](C)CO)C(=O)c2cc(NS(=O)(=O)c3ccc(F)cc3)ccc2O[C@H]1CN(C)S(C)(=O)=O`, the cytotoxicity call was “inactive”. For `COc1ccc2c(c1)c(CC(=O)O)c(C)n2C(=O)c1ccc(Cl)cc1` the value was “inactive”; for `C[C@@H]1CCCCO[C@@H](CN(C)C(=O)Nc2ccc(F)cc2)[C@@H](C)CN([C@H](C)CO)C(=O)c2cc(NC(=O)c3ccncc3)ccc2O1`, “inactive”; for `COc1cc(C=CC(N)=O)cc(OC)c1OC`, “active”. To `COc1ccc(-c2cnc3c(c2)C(=O)N([C@@H](C)CO)C[C@@H](C)[C@H](CN(C)C(=O)C2CCOCC2)O3)cc1` belongs “inactive”. To `C[C@H](CO)N1C[C@H](C)[C@@H](CN(C)CC2CC2)Oc2ccc(NS(=O)(=O)c3cccs3)cc2CC1=O` belongs “inactive”.

As for `C[C@@H]1CN([C@@H](C)CO)C(=O)c2cc(NC(=O)c3ccccc3)ccc2O[C@@H](C)CCCCO[C@H]1CN(C)C(=O)Cc1ccccc1`, the cytotoxicity call is “inactive”. For `CO[C@H]1CN(C)C(=O)c2cc(NC(=O)CC(F)(F)F)ccc2OC[C@H](C)N(C(=O)C2CCOCC2)C[C@@H]1C` the value was “inactive”. To `C[C@@H]1CN([C@H](C)CO)C(=O)Cc2cc(NC(=O)Nc3ccc(F)cc3)ccc2O[C@@H]1CN(C)C(=O)Nc1ccc(C(F)(F)F)cc1` belongs “inactive”. For `COc1ccc(NC(=O)Nc2ccc3c(c2)C(=O)N([C@H](C)CO)C[C@H](C)[C@@H](CN(C)S(=O)(=O)c2ccc(C)cc2)OCCCC[C@@H](C)O3)cc1` the value was “inactive”; for `COc1ccc(CCNC(=O)[C@@]2(Cc3ccccc3I)c3ccccc3C(=O)N(C3CCCCC3)[C@H]2c2ccc(CO)cc2)cc1`, “inactive”. On to `C[C@H](CO)N1C[C@H](C)[C@@H](CN(C)S(=O)(=O)c2cn(C)cn2)Oc2ccc(NC(=O)Cc3cn(C)c4ccccc34)cc2C1=O`, for which the cytotoxicity call was “inactive”. On to `CC(C)NC(=O)N(C)C[C@@H]1OCCCC[C@@H](C)Oc2ccc(NC(=O)Nc3ccc(C(F)(F)F)cc3)cc2C(=O)N([C@H](C)CO)C[C@@H]1C`, for which the cytotoxicity call is “inactive”.

Consider `C[C@H](CO)N1C[C@H](C)[C@H](CN(C)C(=O)Cc2ccccn2)Oc2cc(C#Cc3ccccc3)ccc2S1(=O)=O`, for which the cytotoxicity call was “inactive”. For `C[C@@H]1CN([C@@H](C)CO)C(=O)Cc2cc(N(C)C)ccc2O[C@H]1CN(C)S(=O)(=O)c1ccc(Cl)cc1` the value was “inactive”; for `COc1ccc(NC(=O)N(C)C[C@H]2OCCCC[C@@H](C)Oc3ccc(NC(=O)c4ccncc4)cc3C(=O)N([C@@H](C)CO)C[C@H]2C)cc1`, “inactive”. With `CO[C@@H]1CN(C)C(=O)c2cc(NS(C)(=O)=O)ccc2OC[C@H](C)N(C(=O)CN(C)C)C[C@@H]1C`, the cytotoxicity call was “inactive”. To `C[C@@H]1CN([C@H](C)CO)C(=O)Cc2cc(NC(=O)NC3CCCCC3)ccc2O[C@H]1CN(C)S(C)(=O)=O` belongs “inactive”. Consider `C[C@H](CO)N1C[C@H](C)[C@@H](CN(C)C(=O)Nc2ccc(F)cc2)Oc2ccc(NC(=O)Nc3ccc(C(F)(F)F)cc3)cc2CC1=O`, for which the cytotoxicity call is “active”. With `Cc1ccc(S(=O)(=O)Nc2ccc3c(c2)C(=O)N([C@H](C)CO)C[C@@H](C)[C@@H](CN(C)S(=O)(=O)c2ccccc2)O3)cc1`, the cytotoxicity call is “inactive”.

With `C[C@@H]1CN([C@H](C)CO)C(=O)Cc2cc(NC(=O)Cc3cn(C)c4ccccc34)ccc2O[C@H]1CN(C)Cc1ccc(C(F)(F)F)cc1`, the cytotoxicity call is “inactive”. To `C[C@@H]1CCCCO[C@@H](CN(C)Cc2ccc(C(=O)Nc3ccccc3N)cc2)[C@@H](C)CN([C@H](C)CO)C(=O)c2cc(NC(=O)Nc3ccccc3)ccc2O1` belongs “inactive”.

For `Cc1n[nH]c(C)c1S(=O)(=O)N1CCCC1`, the cytotoxicity call is “inactive”.

These data come from the antibiotic and cytotoxicity screens of Wong et al. (2023).
